# According to PubChem BioAssay AID1835 (Johns Hopkins Ion Channel Center, 2009):
# Among all 2,400 compounds or so, about 750 (31%) were called active. Some of the results follow. Values without a mark were called inactive.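 How the source made its calls: active means median signal gain over dofetilide-blocked control wells reaching their mean plus 3 SD, so readout 1 at least 0; inactive means the rest.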
# Biological target: Voltage-gated inwardly rectifying potassium channel KCNH2 (Homo sapiens) (UniProt Q12809)
# Sequence (Q12809 whole entry, looked up): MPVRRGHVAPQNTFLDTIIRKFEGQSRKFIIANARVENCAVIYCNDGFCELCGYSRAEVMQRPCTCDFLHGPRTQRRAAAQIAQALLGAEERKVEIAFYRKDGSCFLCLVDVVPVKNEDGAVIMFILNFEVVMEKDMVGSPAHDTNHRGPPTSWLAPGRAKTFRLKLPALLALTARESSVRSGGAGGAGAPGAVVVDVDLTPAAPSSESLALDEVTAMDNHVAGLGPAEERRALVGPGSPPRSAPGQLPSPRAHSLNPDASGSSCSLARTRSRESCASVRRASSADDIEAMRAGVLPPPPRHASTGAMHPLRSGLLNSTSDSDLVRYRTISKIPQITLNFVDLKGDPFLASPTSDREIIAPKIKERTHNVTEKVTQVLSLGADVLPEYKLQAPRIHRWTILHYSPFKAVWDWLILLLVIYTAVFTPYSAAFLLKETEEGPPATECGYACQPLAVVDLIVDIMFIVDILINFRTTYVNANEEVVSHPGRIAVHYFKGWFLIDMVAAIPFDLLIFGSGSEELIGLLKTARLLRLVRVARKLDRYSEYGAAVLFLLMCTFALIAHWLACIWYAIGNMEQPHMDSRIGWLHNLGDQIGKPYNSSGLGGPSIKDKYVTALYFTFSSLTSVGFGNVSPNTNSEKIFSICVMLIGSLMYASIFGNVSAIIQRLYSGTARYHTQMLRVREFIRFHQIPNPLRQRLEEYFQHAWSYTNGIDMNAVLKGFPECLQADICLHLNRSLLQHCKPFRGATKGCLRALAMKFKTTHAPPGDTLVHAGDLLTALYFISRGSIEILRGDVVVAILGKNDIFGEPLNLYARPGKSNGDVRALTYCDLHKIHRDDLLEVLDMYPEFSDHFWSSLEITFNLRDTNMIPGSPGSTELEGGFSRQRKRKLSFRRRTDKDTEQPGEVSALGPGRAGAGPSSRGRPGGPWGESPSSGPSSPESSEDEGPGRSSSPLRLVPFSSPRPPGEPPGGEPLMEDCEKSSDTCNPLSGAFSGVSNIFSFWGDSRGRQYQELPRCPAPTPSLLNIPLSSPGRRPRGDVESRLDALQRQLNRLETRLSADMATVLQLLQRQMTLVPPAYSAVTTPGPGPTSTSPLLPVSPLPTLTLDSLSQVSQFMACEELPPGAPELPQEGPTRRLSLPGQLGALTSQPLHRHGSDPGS
# Assay: hERG protection against dofetilide inhibition, confirmation, cell-based, thallium flux, duplicate retest, dofetilide IC70 (AID 1835)
# Settings: hERG cell line, FluxOR thallium flux, dofetilide-blocked; at 10 µM; active compounds read high
SMILES,activity increase over dofetilide control,"activity increase over dofetilide control, less the hit threshold"
O=S(=O)(c1ccccc1)N1CCCCC1c1cccnc1 (configuration not stated),,-17%
COc1cccc(OC)c1C(=O)Nc1nc(N)n(-c2ccccc2)n1,,-22%
NCCc1ccc(S(N)(=O)=O)cc1,,-18%
Cc1ccc(-n2c(O)c(/C=N/Nc3ccccc3)c(=O)[nH]c2=O)cc1C,-5%,
N#CCCn1cc(C(=O)Nc2ccccc2Cl)c(-c2ccc(F)cc2)n1,,-14%
O=c1c2cc(Br)ccc2[nH]c(=S)n1-c1ccccc1,,2% (active)
O=c1[nH]c(O)c(/C=C2/C=CC(c3cc(Cl)ccc3Cl)=N2)c(=O)[nH]1,30% (active),
O=C1NC(=O)N(Cc2ccccc2Cl)C(=O)/C1=C/N1CCOCC1,-7%,
CN(C)C(=O)O/N=C(\N)COc1ccc(C(C)(C)C)cc1,,-17%
CC/C(=C\C=C\[C@@H]1C=C[C@@H]2CCC[C@H]2[C@@H]1C(=O)c1ccc[nH]1)[C@@H]1O[C@@H]([C@@H](C)C(=O)O)CC[C@@H]1C,,128% (active)
CN1C(=O)/C(=C/c2ccc(Cl)s2)C(=O)NC1=S,12% (active),
C=CCn1c(O)c(/C=C2/C=c3ccccc3=N2)c(=O)[nH]c1=S,96% (active),
NC(=O)Cn1cc(C(=O)c2ccccc2F)c2ccccc21,-9%,
O=C1NC(=O)N(CCNc2ncc(C(F)(F)F)cc2Cl)C(=O)C1Cc1ccc(Cl)cc1 (configuration not stated),-11%,
CCCc1[nH]nc2c1C1(C(=O)N(Cc3ccccc3)c3ccccc31)C(C(=O)OC)=C(N)O2 (configuration not stated),,-35%
CC(=NCc1ccco1)c1c(O)n(C)c(=O)n(C)c1=O,-12%,

SMILES,activity increase over dofetilide control,"activity increase over dofetilide control, less the hit threshold"
CCCCn1c(O)c(C(CC)=Nc2ccc(OCC)cc2)c(=O)[nH]c1=O,-23%,
NS(=O)(=O)c1ccc(-c2ccc(C=C3C(=O)NC(=O)NC3=O)o2)cc1,-2%,
O=c1[nH]c(=S)[nH]c(O)c1N=Nc1ccc(S(=O)(=O)N2CCc3ccccc32)cc1,25% (active),
O=C1NC(=O)N(c2ccccc2)C(=O)/C1=C/c1ccc(Sc2ccccc2)o1,-6%,
O=C(O)CCC(=O)NCCC1=c2ccccc2=N/C1=C\c1c(O)n(Cc2ccc(F)cc2)c(=S)[nH]c1=O,11% (active),
O=C1CC(=O)N(c2cccc(C(F)(F)F)c2)C(=O)N1,,-15%
O=c1[nH]c(=S)[nH]c(O)c1/C=C1/C=c2ccccc2=N1,14% (active),
CN1CCCCC1c1ccc(-c2cccnc2)nc1 (configuration not stated),,-15%
CCOC(=O)Cn1cc([N+](=O)[O-])nc1[N+](=O)[O-],,-18%
CN1CCN(CC#CCOc2ccc(Cl)cc2)CC1,,-9%
CN1C(=O)C(Cc2ccc3c(c2)OCO3)C(=O)N(C)C1=O,-15%,
O=C(COc1ccc(Br)cc1)N1CCN(Cc2ccc3c(c2)OCO3)CC1,,-12%
COc1ccccc1N1CCN(Cc2ccc(F)cc2)CC1,-10%,
C=CCN1C(=O)/C(=C/c2ccc(Br)s2)C(=O)NC1=S,8% (active),
Oc1ccc(CC2(N3CCCC3)CCCCC2)cc1,,-14%
Cc1ccc(S(=O)(=O)NC(Cc2cnc[nH]2)C(=O)O)cc1 (configuration not stated),,-7%
